The full data set covers some 7,900 targets. This sample favours those with a hit. About 0.6% of all pairs of compound and target were hits.
How the values were obtained:
Assay in all cases: log2 fold change, soluble protein after heating vs DMSO (PISA); higher = thermal stabilisation; K562 cells, 10 uM, 30 min; active = over 0.2 and 3.5 SD of the protein, either way, in both replicates (recomputed)
[1] = compound: CN1CCN(CCOc2cc(OC3CCOCC3)c3c(Nc4c(Cl)ccc5c4OCO5)ncnc3c2)CC1 [saracatinib]
Summary of the method: (§1)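 K562 cells at 2×10^6 cells/mL were treated with 10 μM compound for 30 min. Aliquots were heated for 3 min across 48°C-58°C, pooled, and extracted in PBS with 0.5% NP-40 at 4°C; soluble protein was the supernatant after 21,000xg for 90 min. Soluble protein was quantified by TMTpro 16plex LC-MS/MS with channel sums equalised, and reported as log2 fold change in thermal stability against DMSO controls, with values from duplicates.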

[2] = compound: CN1CCN(c2nc(C3=C(c4c[nH]c5ccccc45)C(=O)NC3=O)c3ccccc3n2)CC1 [sotrastaurin]
Summary of the method: as §1

[3] = compound: CN1CC[C@H](c2c(O)cc(O)c3c(=O)cc(-c4ccccc4Cl)oc23)[C@H](O)C1 [alvocidib]
Summary of the method: as §1

[4] = compound: CN1CCc2c(c3ccccc3n2Cc2ccc(C(=O)NO)cc2)C1 [Tubastatin A]
Summary of the method: as §1

[5] = compound: CNC(=O)C1=CC=CC=C1NC2=NC(=NC=C2Cl)NC3=C(C=C(C=C3)N4CCOCC4)OC
Summary of the method: as §1

[6] = compound: CNC(=O)c1ccc(Nc2ncc(C(F)(F)F)c(NCc3nccnc3N(C)S(C)(=O)=O)n2)cc1 [defactinib]
Summary of the method: as §1

[7] = compound: CNCc1ccc(-c2[nH]c3cc(F)cc4c3c2CCNC4=O)cc1 [rucaparib]
Summary of the method: as §1

[8] = compound: CNc1nc(-c2ccc3c(N)n[nH]c3c2)cc(N2C[C@@H](C(=O)NC3CCCCC3)CC[C@H]2C)n1
Summary of the method: as §1

[9] = compound: COC(=O)N[C@@H](C)CNc1nccc(-c2cn(C(C)C)nc2-c2cc(Cl)cc(NS(C)(=O)=O)c2F)n1 [encorafenib]
Summary of the method: as §1

[10] = compound: COC(=O)[C@H](CCSC)NC(=O)C1=C(C=C(C=C1)NC[C@H](CS)N)C2=CC=CC=C2
Summary of the method: as §1

[11] = compound: COC1=CC=C(C=C1)CN2C=CC3=C2C=C(C=C3)C(=O)NO
Summary of the method: as §1

[12] = compound: CON(C)C(=O)N1N=C(c2cc(F)ccc2F)S[C@@]1(CCCN)c1ccccc1 [filanesib]
Summary of the method: as §1

[13] = compound: CO[C@H]1C[C@@H]2CC[C@@H](C)[C@@](O)(O2)C(=O)C(=O)N2CCCC[C@H]2C(=O)O[C@H]([C@H](C)C[C@@H]2CC[C@H](n3cnnn3)[C@H](OC)C2)CC(=O)[C@H](C)/C=C(\C)[C@@H](O)[C@@H](OC)C(=O)[C@H](C)C[C@H](C)/C=C/C=C/C=C/1C [zotarolimus]
Summary of the method: as §1

[14] = compound: COc1cc(C(=O)O)ccc1NC(=O)[C@@H]1N[C@@H](CC(C)(C)C)[C@](C#N)(c2ccc(Cl)cc2F)[C@H]1c1cccc(Cl)c1F [idasanutlin]
Summary of the method: as §1

[15] = compound: COc1cc(Nc2ncc3c(n2)-c2ccc(Cl)cc2C(c2c(F)cccc2OC)=NC3)ccc1C(=O)O [alisertib]
Summary of the method: as §1

[16] = compound: COc1cc2nc(-c3cc(F)ccc3O)nc(N[C@@H]3CNC[C@H]3C(C)(C)O)c2cc1OC
Summary of the method: as §1

[17] = compound: COc1cc2ncnc(Nc3ccc(F)c(Cl)c3)c2cc1OCCCN1CCOCC1 [gefitinib]
Summary of the method: as §1

[18] = compound: COc1cccc2cc(-c3nc([C@H]4CC[C@H](C(=O)O)CC4)n4ncnc(N)c34)[nH]c12
Summary of the method: as §1

[19] = compound: CS(=O)(=O)CCNCc1ccc(-c2ccc3ncnc(Nc4ccc(OCc5cccc(F)c5)c(Cl)c4)c3c2)o1 [lapatinib]
Summary of the method: as §1

[20] = compound: CS(=O)(=O)N1CCN(Cc2cc3nc(-c4cccc5[nH]ncc45)nc(N4CCOCC4)c3s2)CC1 [pictilisib]
Summary of the method: as §1

Measured: log2 fold change

PTTG1IP (UniProt P53801)
UniProt P53801, sequence (P53801 whole entry, looked up): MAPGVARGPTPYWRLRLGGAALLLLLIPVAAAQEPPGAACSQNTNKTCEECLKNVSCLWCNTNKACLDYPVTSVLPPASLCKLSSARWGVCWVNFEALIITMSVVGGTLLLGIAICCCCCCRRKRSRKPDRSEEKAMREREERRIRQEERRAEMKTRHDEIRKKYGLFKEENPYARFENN
inactive: [1] 0.021 | [2] -0.03 | [3] 0.004 | [4] -0.085 | [5] 0.062 | [6] -0.011 | [7] 0.013 | [8] -0.246 | [9] -0.052 | [10] 0.129 | [11] -0.013 | [12] -0.186 | [13] -0.124 | [14] -0.004 | [15] -0.046 | [16] 0.038 | [17] 0.158 | [18] 0.007 | [19] -0.096 | [20] 0.086

PRMT8 (UniProt Q9NR22)
inactive: [1] 0.015 | [2] -0.046 | [3] -0.029 | [4] -0.09 | [5] -0.009 | [6] -0.039 | [7] -0.059 | [8] 0.052 | [9] 0.01 | [10] -0.122 | [11] -0.143 | [12] -0.162 | [13] -0.014 | [14] -0.109 | [15] -0.028 | [16] -0.019 | [17] 0.002 | [18] 0.042 | [19] 0.145 | [20] 0.025

PLEKHM2 (UniProt Q8IWE5)
UniProt Q8IWE5, sequence (Q8IWE5 whole entry, looked up): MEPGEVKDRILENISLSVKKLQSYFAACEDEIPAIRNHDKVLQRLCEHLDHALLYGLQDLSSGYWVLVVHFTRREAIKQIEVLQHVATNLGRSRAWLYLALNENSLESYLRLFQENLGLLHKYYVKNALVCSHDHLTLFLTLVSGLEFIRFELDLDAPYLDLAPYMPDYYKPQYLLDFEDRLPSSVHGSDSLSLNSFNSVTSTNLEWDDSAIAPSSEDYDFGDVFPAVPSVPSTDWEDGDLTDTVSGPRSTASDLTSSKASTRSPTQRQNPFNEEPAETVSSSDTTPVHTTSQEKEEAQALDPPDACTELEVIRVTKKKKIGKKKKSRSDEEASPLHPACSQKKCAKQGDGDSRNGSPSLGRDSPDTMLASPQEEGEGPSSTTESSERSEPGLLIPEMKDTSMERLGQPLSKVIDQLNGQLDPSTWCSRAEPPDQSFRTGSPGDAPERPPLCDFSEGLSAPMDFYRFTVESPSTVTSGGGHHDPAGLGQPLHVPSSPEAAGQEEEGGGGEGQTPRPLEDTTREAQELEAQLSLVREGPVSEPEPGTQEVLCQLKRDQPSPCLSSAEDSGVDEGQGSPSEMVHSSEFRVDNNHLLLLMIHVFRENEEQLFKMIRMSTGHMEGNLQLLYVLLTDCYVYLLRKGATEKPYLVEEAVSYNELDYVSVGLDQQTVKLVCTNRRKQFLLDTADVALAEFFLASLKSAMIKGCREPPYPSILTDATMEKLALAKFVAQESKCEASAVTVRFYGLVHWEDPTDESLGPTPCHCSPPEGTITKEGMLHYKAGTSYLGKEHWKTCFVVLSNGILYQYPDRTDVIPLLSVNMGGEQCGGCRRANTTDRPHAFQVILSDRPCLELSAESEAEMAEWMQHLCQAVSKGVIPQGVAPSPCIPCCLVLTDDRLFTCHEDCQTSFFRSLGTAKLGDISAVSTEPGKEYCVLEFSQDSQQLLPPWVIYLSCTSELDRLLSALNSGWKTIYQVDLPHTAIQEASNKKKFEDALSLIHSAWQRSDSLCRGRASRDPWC
inactive: [1] -0.002 | [2] -0.047 | [3] -0.119 | [4] 0.029 | [5] -0.215 | [6] -0.054 | [7] -0.087 | [8] -0.019 | [9] 0.058 | [10] -0.014 | [11] 0.007 | [12] -0.09 | [13] 0.053 | [14] -0.083 | [15] 0.044 | [16] -0.041 | [17] 0.075 | [18] -0.041 | [19] 0.084 | [20] 0.011

PIP4K2A (UniProt P48426)
UniProt P48426, sequence (P48426 whole entry, looked up): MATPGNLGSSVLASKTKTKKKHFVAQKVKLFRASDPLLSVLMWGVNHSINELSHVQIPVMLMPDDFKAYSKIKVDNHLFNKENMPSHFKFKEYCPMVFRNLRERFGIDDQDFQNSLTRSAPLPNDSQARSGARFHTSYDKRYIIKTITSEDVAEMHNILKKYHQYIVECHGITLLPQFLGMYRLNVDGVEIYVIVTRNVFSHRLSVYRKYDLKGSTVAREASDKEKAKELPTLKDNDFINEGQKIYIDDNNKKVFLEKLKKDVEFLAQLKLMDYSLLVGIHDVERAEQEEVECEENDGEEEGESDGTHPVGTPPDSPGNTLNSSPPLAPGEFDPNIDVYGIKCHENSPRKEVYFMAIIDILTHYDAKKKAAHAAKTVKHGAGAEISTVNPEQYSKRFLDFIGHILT
active: [16] 0.379
inactive: [1] 0.048 | [2] 0.011 | [3] 0.131 | [4] -0.001 | [5] 0.084 | [6] 0.166 | [7] 0.013 | [8] -0.132 | [9] 0.1 | [10] -0.056 | [11] 0.022 | [12] 0.006 | [13] -0.002 | [14] -0.11 | [15] -0.018 | [17] 0.017 | [18] 0.314 | [19] -0.054 | [20] 0.132

PRKAR1A (UniProt P10644)
UniProt P10644, sequence (P10644 whole entry, looked up): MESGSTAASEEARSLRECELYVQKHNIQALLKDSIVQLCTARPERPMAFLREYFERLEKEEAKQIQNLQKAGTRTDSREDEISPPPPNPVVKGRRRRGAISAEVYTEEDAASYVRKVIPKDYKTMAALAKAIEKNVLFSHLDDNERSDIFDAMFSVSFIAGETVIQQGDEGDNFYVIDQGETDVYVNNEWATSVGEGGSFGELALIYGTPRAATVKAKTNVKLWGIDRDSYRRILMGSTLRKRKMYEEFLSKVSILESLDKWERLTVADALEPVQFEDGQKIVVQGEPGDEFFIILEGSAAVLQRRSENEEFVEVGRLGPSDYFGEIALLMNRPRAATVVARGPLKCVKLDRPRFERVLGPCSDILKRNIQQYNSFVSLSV
inactive: [1] -0.067 | [2] 0.105 | [3] 0.121 | [4] 0.007 | [5] 0.366 | [6] 0.14 | [7] 0.13 | [8] 0.005 | [9] 0.073 | [10] -0.069 | [11] 0.079 | [12] 0.042 | [13] 0.046 | [14] -0.045 | [15] -0.075 | [16] 0.131 | [17] 0.046 | [18] -0.132 | [19] 0 | [20] 0.206

PTPN12 (UniProt Q05209)
UniProt Q05209, sequence (Q05209 whole entry, looked up): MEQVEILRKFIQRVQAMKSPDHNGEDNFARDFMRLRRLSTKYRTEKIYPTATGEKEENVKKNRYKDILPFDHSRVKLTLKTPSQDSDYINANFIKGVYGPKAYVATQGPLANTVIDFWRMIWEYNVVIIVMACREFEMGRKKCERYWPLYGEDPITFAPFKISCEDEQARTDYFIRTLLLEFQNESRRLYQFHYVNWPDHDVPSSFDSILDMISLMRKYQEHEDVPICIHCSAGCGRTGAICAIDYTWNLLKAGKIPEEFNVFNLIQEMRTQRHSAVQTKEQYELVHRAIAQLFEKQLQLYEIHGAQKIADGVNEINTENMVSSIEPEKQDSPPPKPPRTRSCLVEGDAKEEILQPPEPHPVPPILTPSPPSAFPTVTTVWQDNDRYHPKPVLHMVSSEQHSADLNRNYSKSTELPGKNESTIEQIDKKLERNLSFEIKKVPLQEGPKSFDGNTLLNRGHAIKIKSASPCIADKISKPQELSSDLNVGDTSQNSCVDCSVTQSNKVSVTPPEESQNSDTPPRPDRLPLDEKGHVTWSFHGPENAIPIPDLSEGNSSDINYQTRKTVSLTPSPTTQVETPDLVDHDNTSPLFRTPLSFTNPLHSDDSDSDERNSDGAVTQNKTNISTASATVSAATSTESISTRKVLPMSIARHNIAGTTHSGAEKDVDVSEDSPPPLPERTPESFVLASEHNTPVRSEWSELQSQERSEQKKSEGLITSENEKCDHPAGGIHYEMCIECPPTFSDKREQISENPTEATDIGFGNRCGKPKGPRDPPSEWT
inactive: [1] 0.085 | [2] -0.148 | [3] 0.007 | [4] 0.064 | [5] 0.063 | [6] 0.006 | [7] 0.047 | [8] -0.04 | [9] 0.076 | [10] -0.088 | [11] -0.024 | [12] 0.04 | [13] 0.041 | [14] -0.021 | [15] -0.06 | [16] 0.053 | [17] 0.025 | [18] -0.132 | [19] 0.039 | [20] 0.012

PIK3CB (UniProt P42338)
UniProt P42338, sequence (P42338 whole entry, looked up): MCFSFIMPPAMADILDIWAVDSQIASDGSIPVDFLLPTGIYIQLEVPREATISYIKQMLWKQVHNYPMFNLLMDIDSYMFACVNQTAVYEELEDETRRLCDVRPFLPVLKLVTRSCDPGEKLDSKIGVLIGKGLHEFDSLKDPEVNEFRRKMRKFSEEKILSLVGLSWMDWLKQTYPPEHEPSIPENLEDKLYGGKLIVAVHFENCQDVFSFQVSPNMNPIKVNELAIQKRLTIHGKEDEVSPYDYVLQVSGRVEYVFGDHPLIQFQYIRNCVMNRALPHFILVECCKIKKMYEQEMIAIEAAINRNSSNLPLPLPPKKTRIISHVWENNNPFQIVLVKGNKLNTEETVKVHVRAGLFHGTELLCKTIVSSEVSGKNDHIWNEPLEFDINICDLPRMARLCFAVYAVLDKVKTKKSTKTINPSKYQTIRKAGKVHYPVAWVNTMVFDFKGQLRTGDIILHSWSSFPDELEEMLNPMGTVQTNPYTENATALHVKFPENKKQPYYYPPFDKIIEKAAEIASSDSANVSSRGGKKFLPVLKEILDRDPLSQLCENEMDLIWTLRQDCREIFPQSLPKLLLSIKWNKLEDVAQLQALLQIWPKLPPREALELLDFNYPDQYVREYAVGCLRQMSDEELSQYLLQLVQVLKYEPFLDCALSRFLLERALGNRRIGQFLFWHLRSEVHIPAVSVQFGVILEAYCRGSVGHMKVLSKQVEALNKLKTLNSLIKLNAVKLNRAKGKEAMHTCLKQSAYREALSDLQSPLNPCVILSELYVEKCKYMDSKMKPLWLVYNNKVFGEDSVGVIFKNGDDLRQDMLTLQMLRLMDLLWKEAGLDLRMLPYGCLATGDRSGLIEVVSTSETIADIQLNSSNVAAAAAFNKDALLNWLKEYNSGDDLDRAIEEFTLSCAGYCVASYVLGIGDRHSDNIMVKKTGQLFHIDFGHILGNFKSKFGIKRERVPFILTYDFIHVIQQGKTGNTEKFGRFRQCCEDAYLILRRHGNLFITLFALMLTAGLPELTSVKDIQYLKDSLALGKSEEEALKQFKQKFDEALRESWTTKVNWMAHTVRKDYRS
active: [20] 0.258
inactive: [1] -0.019 | [2] 0.01 | [3] -0.026 | [4] 0.001 | [5] -0.011 | [6] -0.04 | [7] 0.014 | [8] 0.042 | [9] -0.015 | [10] -0.003 | [11] 0.063 | [12] 0.007 | [13] 0.042 | [14] -0.041 | [15] 0.003 | [16] 0.02 | [17] 0.048 | [18] 0.01 | [19] 0.001

PPP2R5C isoform 5 (UniProt Q13362)
UniProt Q13362, sequence (Q13362 whole entry, looked up): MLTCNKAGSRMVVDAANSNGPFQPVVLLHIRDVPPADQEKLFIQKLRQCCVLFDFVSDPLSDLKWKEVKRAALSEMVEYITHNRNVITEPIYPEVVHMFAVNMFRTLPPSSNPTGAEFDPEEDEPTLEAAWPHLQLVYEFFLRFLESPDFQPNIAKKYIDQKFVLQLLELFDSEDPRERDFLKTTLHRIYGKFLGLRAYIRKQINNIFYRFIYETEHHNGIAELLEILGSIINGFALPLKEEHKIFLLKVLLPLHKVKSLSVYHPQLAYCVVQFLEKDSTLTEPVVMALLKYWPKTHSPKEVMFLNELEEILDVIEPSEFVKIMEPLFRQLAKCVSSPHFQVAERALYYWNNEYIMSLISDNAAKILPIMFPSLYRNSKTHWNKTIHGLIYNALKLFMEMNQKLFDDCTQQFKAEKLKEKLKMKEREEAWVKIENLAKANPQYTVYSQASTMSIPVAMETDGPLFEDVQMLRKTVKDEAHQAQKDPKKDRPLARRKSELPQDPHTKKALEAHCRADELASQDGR
inactive: [1] 0.007 | [2] -0.018 | [3] -0.045 | [4] 0.014 | [5] -0.02 | [6] -0.044 | [7] -0.019 | [8] 0.023 | [9] 0.126 | [10] -0.042 | [11] 0.022 | [12] -0.126 | [13] 0.031 | [14] -0.137 | [15] -0.11 | [16] 0.082 | [17] -0.018 | [18] -0.012 | [19] 0 | [20] 0.111

PRKAR2A (UniProt P13861)
UniProt P13861, sequence (P13861 whole entry, looked up): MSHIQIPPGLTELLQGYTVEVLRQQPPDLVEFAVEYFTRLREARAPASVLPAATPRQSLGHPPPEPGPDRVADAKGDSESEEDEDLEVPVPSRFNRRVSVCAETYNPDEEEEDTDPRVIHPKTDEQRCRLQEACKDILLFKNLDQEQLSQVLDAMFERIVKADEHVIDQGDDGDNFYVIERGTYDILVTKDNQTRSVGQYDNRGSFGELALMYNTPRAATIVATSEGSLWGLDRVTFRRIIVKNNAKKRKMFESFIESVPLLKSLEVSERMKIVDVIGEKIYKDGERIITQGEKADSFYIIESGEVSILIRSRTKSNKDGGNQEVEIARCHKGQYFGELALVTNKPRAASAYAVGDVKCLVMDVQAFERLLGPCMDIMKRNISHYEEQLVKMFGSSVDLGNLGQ
active: [16] -0.493
inactive: [1] 0.034 | [2] -0.121 | [3] -0.023 | [4] -0.029 | [5] 0.027 | [6] -0.02 | [7] -0.015 | [8] -0.04 | [9] 0.017 | [10] -0.015 | [11] -0.033 | [12] -0.021 | [13] 0.013 | [14] -0.009 | [15] -0.058 | [17] 0.048 | [18] 0.006 | [19] 0.034 | [20] 0.057
